PubChem BioAssay (NCATS)
Results filed as inconclusive are left out. Calls of active or inactive are those of the source. Calls come from the whole dose curve; as a rule, active = well fitted curve in the direction sought with a large enough effect; inconclusive = small, poorly fitted or top-dose-only effect, or another doubt; inactive = no such curve, though single readings can be large; an effect the other way counts as inactive or inconclusive.

Key:
[1] = Quantitative highthroughput screen to assess conditional lethalithy of P12 Ichikawa cells grown in Human Plasma-Like Medium with dialyzed fetal bovine serum (HPLM+ds) (AID 1963879); conditions: Potency: viability; note: nearly all actives have a fitted effect of over 35% in size; note: potency is the fitted concentration of half-maximal effect; for viability: series mostly up to about 46 µM
Procedure, shortened: (§1)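 Each medium arm—HPLM with 10% dialyzed FBS, or RPMI1640 with 5 mM glucose and 10% untreated or dialyzed FBS—was screened against an 11-point, 3-fold compound titration for 48 h at 37 °C, with CellTiter-Glo luminescence as endpoint.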

[2] = Quantitative highthroughput screen to assess conditional lethalithy of P12 Ichikawa cells grown in RPMI1640 with dialyzed fetal bovine serum (RPMI+ds) (AID 1963880); conditions: Potency: P12-Ichikawa viability; note: nearly all actives have a fitted effect of over 35% in size; note: potency is the fitted concentration of half-maximal effect;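 for viability: 100% = DMSO wells and 0% = empty wells on each plate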
Procedure, shortened: as §1

[3] = Quantitative highthroughput screen to assess conditional lethalithy of P12 Ichikawa cells grown in RPMI1640 with untreated serum (RPMI+s) (AID 1963881); conditions: Potency: viability; note: nearly all actives have a fitted effect of over 35% in size; note: potency is the fitted concentration of half-maximal effect;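 for viability: series mostly up to about 46 µM; 100% = DMSO wells and 0% = empty wells without cells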
Procedure, shortened: as §1

[4] = Quantitative highthroughput screen to assess conditional lethalithy of SEM cells grown in Human Plasma-Like Medium with dialyzed fetal bovine serum (HPLM+ds) (AID 1963882); note: nearly all actives have a fitted effect of over 35% in size; note: potency is the fitted concentration of half-maximal effect; for viability: series mostly up to about 46 µM
Procedure, shortened: as §1

[5] = Quantitative highthroughput screen to assess conditional lethalithy of SEM cells grown in RPMI1640 with unreated serum (RPMI+s) (AID 1963883); note: nearly all actives have a fitted effect of over 35% in size; note: potency is the fitted concentration of half-maximal effect;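 for viability: 100% = DMSO wells and 0% = empty wells without cells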
Procedure, shortened: as §1

[6] = Quantitative highthroughput screen to assess conditional lethalithy of SEM cells grown in RPMI1640 with dialyzed fetal bovine serum (RPMI+ds) (AID 1963884); note: nearly all actives have a fitted effect of over 35% in size; note: potency is the fitted concentration of half-maximal effect;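 for viability: series mostly up to about 46 µM; 100% = DMSO control wells and 0% = empty wells without cells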
Procedure, shortened: as §1

[7] = Quantitative highthroughput screen to assess conditional lethalithy of NOMO1 cells grown in Human Plasma-Like Medium with dialyzed fetal bovine serum (HPLM+ds) (AID 1963878); note: nearly all actives have a fitted effect of over 35% in size; note: potency is the fitted concentration of half-maximal effect;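 for viability: 100% = DMSO wells and 0% = empty wells on each plate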
Procedure, shortened: as §1

[8] = Cellular viability qHTS for adrenocortical cancer (ACC) cell line SW-13 (AID 1963989); conditions: SW-13 ACC cells viability, CellTiter-Glo, 48 h; activity (max response): hits give low values;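 note: cells grown in serum-free medium with ITS supplement; % is set by controls: 0 for no effect and ±100 for the full control effect; nearly all actives have a fitted effect of over 65% in size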
Procedure, shortened: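 SW-13 cells in ITS-supplemented serum-free DMEM were plated overnight, then exposed for 48 h at 37C to compound titrations (up to 46 uM final). Viability was read by CellTiter-Glo luminescence; four-parameter logistic fits gave IC50 and efficacy.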

[9] = Cellular viability qHTS for adrenocortical cancer (ACC) cell line NCI-H295R (AID 1963990);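 note: 0% = DMSO only wells and -100% = full killing with cytotoxic reference compound; nearly all actives have a fitted effect of over 60% in size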
Procedure, shortened: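 Luminescent ATP read-out (CellTiter-Glo, 20 min RT) after 48 h drug exposure of NCI-H295R cells; a titration up to 46 uM final. Data normalized to doxorubicin (100% inhibition) and DMSO (0%); 4-parameter fit gives IC50, max response.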

COc1ccc(-c2coc3cc(O)ccc3c2=O)cc1
inactive: Potency [1] | Potency [2] | Potency [3] | Potency [4] | Potency [5] | Potency [6]

Cc1cc(OCCCS(C)(=O)=O)cc(C)c1-c1cccc(COc2ccc3c(c2)OC[C@H]3CC(=O)O)c1
inactive: Potency [7] | Potency [4]

CC(C)N(CC[C@H](c1ccccc1)c1cc(CO)ccc1O)C(C)C
inactive: Potency [1] | Potency [2] | Potency [3] | Potency [4] | Potency [5] | Potency [6]

O=C(O)C[C@H](O)C[C@H](O)C=Cc1c(C2CC2)nc2ccccc2c1-c1ccc(F)cc1
active: Potency [7] 20.9 µM | Potency [2] 4.18 µM | Potency [3] 3.72 µM | Potency [5] 11.8 µM

CN(C)C(=N)N=C(N)N
active: Potency [1] 26.4 µM

Nc1nc(F)nc2c1ncn2[C@@H]1O[C@H](COP(=O)(O)O)[C@@H](O)[C@H]1O
active: Potency [7] 9.35 µM | Potency [4] 1.48 µM | Potency [5] 8.33 µM | Potency [6] 1.87 µM

COc1nccc(-c2c(-c3ccc(F)cc3)ncn2C2CCNCC2)n1
inactive: Potency [1] | Potency [2] | Potency [3] | Potency [4] | activity (max response) [8] -17.6% | Potency [9]

CCOC(=O)N[C@@H]1CC[C@@H]2[C@@H](C1)C[C@H]1C(=O)O[C@H](C)[C@H]1[C@@H]2C=Cc1ccc(-c2cccc(F)c2)cn1
inactive: Potency [1]

CCCCCCCCCCCC1=C(O)C(=O)C=C(O)C1=O
active: Potency [1] 2.09 µM | Potency [2] 3.32 µM | Potency [3] 2.09 µM
inactive: Potency [4] | activity (max response) [8] -2.06% | Potency [9]

CO[C@H]1C[C@@H]2CC[C@@H](C)[C@@](O)(O2)C(=O)C(=O)N2CCCC[C@@H]2C(=O)O[C@H]([C@H](C)C[C@@H]2CC[C@H](OC(=O)C(C)(CO)CO)[C@H](OC)C2)CC(=O)[C@H](C)C=C(C)[C@@H](O)[C@@H](OC)C(=O)[C@H](C)C[C@H](C)C=CC=CC=C1C
active: Potency [1] 6.62 µM

C=CCc1ccc(O)c(-c2ccc(O)c(CC=C)c2)c1
active: Potency [1] 0.132 µM | Potency [2] 0.526 µM

CCNC(=O)CCCC=CC[C@@H]1[C@H](C=CC(O)CCc2ccccc2)[C@@H](O)C[C@@H]1O (stereo partly specified)
inactive: Potency [1] | Potency [2] | Potency [3] | Potency [4] | Potency [6]

CC(C)N(CCCNC(=O)Nc1ccc(C(C)(C)C)cc1)C[C@H]1O[C@@H](n2cc(Br)c3c(N)ncnc32)[C@H](O)[C@H]1O
active: Potency [7] 20.9 µM | Potency [5] 20.9 µM

O=C(N[C@H](CO)[C@H](O)c1ccc([N+](=O)[O-])cc1)C(Cl)Cl
inactive: Potency [7] | Potency [4] | Potency [5] | Potency [6] | activity (max response) [8] -5.45% | Potency [9]
active: Potency [3] 20.9 µM

COc1cc2nc(N(C)CCCNC(=O)C3CCCO3)nc(N)c2cc1OC (stereo unspecified)
inactive: Potency [1] | Potency [2] | Potency [3] | Potency [4] | Potency [5] | Potency [6] | activity (max response) [8] -10.5% | Potency [9]

CC1=C(C(=O)Nc2cc3cn[nH]c3cc2F)C(c2ccc(C(F)(F)F)cc2)CC(=O)N1 (stereo unspecified)
active: Potency [7] 11.8 µM | Potency [3] 10.5 µM
inactive: activity (max response) [8] 5.03% | Potency [9]

COc1cc(O)c2c(c1)C(=O)c1cc(C)cc(O)c1C2=O
active: Potency [7] 9.11 µM | Potency [4] 6.45 µM | Potency [5] 4.07 µM | Potency [6] 5.12 µM

Cc1nnc(C(C)C)n1C1C[C@H]2CC[C@@H](C1)N2CC[C@H](NC(=O)C1CCC(F)(F)CC1)c1ccccc1 (stereo partly specified)
active: Potency [1] 16.6 µM

CC(C)NC[C@@H](C(=O)N1CCN(c2ncnc3c2[C@H](C)C[C@H]3O)CC1)c1ccc(Cl)cc1
active: Potency [7] 14.8 µM | Potency [4] 0.296 µM | Potency [5] 0.296 µM | Potency [6] 0.296 µM

CC(C)C(=O)Nc1ccc([N+](=O)[O-])c(C(F)(F)F)c1
inactive: Potency [4] | Potency [5] | Potency [6] | activity (max response) [8] 15.5% | Potency [9]
active: Potency [1] 1.87 µM | Potency [2] 3.32 µM | Potency [3] 2.09 µM

COc1cc(CNC(=O)CCCCC=CC(C)C)ccc1O
active: Potency [1] 0.332 µM | Potency [2] 0.418 µM | Potency [3] 0.833 µM | Potency [5] 0.526 µM

CON(C)C(=O)N1N=C(c2cc(F)ccc2F)S[C@]1(CCCN)c1ccccc1
inactive: Potency [7] | Potency [2] | Potency [3] | Potency [4] | Potency [5] | Potency [6]

C[C@H](NCc1ccc(OCc2cccc(F)c2)cc1)C(N)=O
active: Potency [7] 20.9 µM | Potency [5] 0.662 µM | Potency [6] 0.332 µM

CC(C)[N+]1(C)[C@@H]2CC[C@H]1CC(OC(=O)C(CO)c1ccccc1)C2 (stereo partly specified)
active: Potency [7] 13.2 µM | Potency [4] 9.35 µM

CCCCCCCCCCCCCCCC(=O)O[C@H]1[C@@H](O)[C@@H](O)[C@@H]([C@H](NC(=O)[C@@H]2C[C@@H](CCC)CN2C)[C@H](C)Cl)O[C@@H]1SC
inactive: Potency [1] | Potency [2] | Potency [3] | Potency [4] | Potency [5] | Potency [6] | activity (max response) [8] 13.6% | Potency [9]

C[C@]12C=CC(=O)C=C1CC[C@@H]1[C@@H]2[C@@H](O)C[C@@]2(C)[C@@H]1CC[C@]2(O)C(=O)CO
active: Potency [1] 16.6 µM | Potency [2] 7.43 µM | Potency [3] 6.62 µM | Potency [4] 6.62 µM

CC[C@H]1OC(=O)[C@H](C)[C@@H](O[C@H]2C[C@@](C)(OC)[C@@H](O)[C@H](C)O2)[C@H](C)[C@@H](O[C@@H]2O[C@@H](C)C[C@H](N(C)C)[C@@H]2O)[C@](C)(O)C[C@@H](C)C(=O)[C@H](C)[C@@H](O)[C@]1(C)O
active: Potency [7] 9.35 µM | Potency [5] 10.5 µM
